From paper PMC7862700, “An all-to-all approach to the identification of sequence-specific readers for epigenetic DNA modifications on cytosine” come the findings set out here.

What all share (test): DAPPL (digital affinity profiling via proximity ligation, sequencing); 10 mM Tris-HCl pH 7.5, 50 mM NaCl, 1 mM DTT, 4% glycerol, room temperature, 30 min; GST-TFs on glutathione beads, 16-mer random dsDNA library, 0.1% formaldehyde crosslink after washing; high values mean tight binding
Details in all cases: protein: recombinant; tags: N-terminal GST; dsDNA, one strand shown

One assay deals with T1, ELK1 (Homo sapiens, UniProt P19419 1-428).
T1 sequence: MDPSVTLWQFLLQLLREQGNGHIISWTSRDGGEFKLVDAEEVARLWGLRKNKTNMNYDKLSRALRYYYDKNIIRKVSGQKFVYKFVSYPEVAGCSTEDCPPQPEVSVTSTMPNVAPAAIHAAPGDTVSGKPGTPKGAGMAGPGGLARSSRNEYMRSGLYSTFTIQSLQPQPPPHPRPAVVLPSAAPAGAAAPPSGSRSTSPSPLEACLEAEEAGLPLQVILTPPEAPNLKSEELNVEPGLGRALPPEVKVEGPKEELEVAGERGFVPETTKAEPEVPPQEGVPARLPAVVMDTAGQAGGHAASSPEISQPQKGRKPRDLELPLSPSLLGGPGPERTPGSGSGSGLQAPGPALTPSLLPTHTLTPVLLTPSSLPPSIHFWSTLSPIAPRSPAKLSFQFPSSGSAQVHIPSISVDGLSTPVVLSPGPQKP
A digest of the protocol:
(§1)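 Sequencing on an Illumina NextSeq500 followed washing, crosslinking with 0.1% formaldehyde, proximity ligation (BsaI/T4 ligase, 1 h, 37 °C) and PCR amplification of pools that had been incubated for 30 min at room temperature with 200 nmole of a random double-stranded 16-mer DNA library in Tris/NaCl/DTT/glycerol buffer. Each pool held DNA-barcoded human transcription factors, expressed in yeast as GST fusions and captured on glutathione beads, plus a tag-only sample. Binding signal is a hexamer's read frequency for a factor divided by its frequency in the tag-only sample.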

A further assay addresses T2, GABPA (Homo sapiens, UniProt Q06546 1-454).
T2 sequence: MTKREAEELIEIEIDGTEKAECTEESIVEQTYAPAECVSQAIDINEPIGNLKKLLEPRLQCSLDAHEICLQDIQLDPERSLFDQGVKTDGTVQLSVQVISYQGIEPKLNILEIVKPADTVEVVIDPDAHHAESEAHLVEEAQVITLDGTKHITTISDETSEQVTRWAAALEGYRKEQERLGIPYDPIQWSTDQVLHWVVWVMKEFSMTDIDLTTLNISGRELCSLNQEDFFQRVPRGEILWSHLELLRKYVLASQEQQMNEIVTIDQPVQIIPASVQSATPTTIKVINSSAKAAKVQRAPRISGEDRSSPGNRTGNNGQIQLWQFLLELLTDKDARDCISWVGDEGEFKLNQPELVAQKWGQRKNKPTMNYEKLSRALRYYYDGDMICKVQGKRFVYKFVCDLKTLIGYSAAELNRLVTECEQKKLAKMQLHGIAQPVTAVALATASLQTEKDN
A digest of the protocol:
as §1

The target of another assay is T3, ERG (Homo sapiens, UniProt P11308 1-479).
T3 sequence: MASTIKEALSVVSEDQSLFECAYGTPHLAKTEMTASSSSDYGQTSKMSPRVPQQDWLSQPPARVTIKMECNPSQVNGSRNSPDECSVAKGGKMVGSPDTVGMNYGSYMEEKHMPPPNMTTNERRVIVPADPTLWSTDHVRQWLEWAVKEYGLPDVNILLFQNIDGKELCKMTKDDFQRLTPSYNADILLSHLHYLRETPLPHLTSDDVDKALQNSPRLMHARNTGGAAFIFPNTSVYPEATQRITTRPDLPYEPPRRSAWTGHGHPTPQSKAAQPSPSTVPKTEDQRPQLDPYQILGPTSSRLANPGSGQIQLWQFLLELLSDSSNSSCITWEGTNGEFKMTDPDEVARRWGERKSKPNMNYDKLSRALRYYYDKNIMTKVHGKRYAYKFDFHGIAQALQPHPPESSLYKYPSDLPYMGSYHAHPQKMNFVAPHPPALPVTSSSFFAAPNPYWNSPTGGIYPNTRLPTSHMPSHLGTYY
A digest of the protocol: as §1

A further assay deals with ELF1 (Homo sapiens, UniProt P32519 1-619). Put shortly:
as §1

Another assay has as its target SPIB (Homo sapiens, UniProt Q01892 1-262). Put shortly:
as §1

The target in another assay is ETV5 (Homo sapiens, UniProt P41161 1-510). A digest of the protocol: as §1
Sequence of ETV5 (P41161 whole entry): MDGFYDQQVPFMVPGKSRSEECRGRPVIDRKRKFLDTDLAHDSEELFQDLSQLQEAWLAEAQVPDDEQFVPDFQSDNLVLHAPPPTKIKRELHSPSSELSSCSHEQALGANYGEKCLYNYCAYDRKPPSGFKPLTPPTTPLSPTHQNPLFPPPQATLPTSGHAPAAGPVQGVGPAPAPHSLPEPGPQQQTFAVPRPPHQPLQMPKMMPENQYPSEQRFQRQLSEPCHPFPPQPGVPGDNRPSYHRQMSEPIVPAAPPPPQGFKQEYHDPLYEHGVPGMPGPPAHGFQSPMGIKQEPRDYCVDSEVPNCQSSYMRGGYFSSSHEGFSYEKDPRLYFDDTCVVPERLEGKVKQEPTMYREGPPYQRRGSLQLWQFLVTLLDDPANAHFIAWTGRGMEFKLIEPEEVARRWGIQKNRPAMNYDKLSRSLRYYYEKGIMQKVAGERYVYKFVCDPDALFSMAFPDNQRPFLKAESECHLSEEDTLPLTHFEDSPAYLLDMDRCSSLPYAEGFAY
The target in a further assay is T4, SPIC (Homo sapiens, UniProt Q8N5J4 1-248).
T4 sequence: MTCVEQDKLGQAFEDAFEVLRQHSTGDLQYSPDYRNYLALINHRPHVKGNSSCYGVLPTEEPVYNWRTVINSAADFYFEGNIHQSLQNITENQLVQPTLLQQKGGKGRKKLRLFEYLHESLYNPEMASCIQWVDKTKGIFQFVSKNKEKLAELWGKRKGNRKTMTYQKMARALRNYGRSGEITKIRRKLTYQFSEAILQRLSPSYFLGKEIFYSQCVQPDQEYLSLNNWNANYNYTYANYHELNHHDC
A digest of the protocol:
as §1

In the next assay the target is ELF4 (Homo sapiens, UniProt Q99607 1-663). Put shortly: as §1
Sequence of ELF4 (Q99607 whole entry): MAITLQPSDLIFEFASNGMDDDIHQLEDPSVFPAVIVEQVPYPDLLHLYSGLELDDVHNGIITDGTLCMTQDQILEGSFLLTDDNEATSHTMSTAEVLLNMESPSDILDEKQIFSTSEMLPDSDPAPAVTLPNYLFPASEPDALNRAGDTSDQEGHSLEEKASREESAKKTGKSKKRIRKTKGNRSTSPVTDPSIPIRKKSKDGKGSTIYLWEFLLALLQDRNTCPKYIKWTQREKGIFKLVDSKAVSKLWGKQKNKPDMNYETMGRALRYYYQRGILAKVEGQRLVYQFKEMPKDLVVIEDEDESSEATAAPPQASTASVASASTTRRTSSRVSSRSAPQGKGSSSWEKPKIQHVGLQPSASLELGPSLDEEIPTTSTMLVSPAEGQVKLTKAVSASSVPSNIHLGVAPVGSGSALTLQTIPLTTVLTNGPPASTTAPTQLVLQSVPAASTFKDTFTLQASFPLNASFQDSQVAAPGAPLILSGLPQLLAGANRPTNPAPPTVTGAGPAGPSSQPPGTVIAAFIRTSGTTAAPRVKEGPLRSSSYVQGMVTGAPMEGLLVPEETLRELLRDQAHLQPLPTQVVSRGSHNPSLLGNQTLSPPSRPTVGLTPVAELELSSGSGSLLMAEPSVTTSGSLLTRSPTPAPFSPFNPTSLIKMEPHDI
The next assay deals with T5, ELK4 (Homo sapiens, UniProt P28324-2 1-405).
T5 sequence: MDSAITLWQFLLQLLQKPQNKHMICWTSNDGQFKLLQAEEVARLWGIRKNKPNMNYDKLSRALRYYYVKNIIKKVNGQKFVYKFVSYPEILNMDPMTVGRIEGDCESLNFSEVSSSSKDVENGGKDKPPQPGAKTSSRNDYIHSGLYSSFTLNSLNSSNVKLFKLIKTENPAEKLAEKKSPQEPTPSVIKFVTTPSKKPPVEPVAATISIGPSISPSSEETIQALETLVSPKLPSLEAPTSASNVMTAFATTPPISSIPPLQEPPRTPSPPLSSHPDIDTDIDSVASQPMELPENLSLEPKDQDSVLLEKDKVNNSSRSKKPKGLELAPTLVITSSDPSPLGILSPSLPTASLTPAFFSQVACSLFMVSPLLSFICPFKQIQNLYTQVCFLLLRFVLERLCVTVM
Put shortly:
as §1

The target in another assay is T6, ELF3 (Homo sapiens, UniProt P78545 1-371).
T6 sequence: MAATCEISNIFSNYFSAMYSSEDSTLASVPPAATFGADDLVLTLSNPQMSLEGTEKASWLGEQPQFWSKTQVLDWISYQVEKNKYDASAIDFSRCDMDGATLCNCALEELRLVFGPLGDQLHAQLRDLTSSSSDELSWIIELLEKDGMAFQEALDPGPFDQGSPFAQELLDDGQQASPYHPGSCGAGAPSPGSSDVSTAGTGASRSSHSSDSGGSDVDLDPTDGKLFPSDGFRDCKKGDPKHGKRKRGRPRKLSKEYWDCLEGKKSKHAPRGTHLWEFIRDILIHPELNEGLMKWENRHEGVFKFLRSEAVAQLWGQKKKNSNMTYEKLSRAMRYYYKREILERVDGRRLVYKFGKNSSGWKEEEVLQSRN
Put shortly:
as §1

The target in another assay is ETV1 (Homo sapiens, UniProt P50549 1-477). Put shortly:
as §1

The target in the next assay is T7, ERF (Homo sapiens, UniProt P50548 1-548).
T7 sequence: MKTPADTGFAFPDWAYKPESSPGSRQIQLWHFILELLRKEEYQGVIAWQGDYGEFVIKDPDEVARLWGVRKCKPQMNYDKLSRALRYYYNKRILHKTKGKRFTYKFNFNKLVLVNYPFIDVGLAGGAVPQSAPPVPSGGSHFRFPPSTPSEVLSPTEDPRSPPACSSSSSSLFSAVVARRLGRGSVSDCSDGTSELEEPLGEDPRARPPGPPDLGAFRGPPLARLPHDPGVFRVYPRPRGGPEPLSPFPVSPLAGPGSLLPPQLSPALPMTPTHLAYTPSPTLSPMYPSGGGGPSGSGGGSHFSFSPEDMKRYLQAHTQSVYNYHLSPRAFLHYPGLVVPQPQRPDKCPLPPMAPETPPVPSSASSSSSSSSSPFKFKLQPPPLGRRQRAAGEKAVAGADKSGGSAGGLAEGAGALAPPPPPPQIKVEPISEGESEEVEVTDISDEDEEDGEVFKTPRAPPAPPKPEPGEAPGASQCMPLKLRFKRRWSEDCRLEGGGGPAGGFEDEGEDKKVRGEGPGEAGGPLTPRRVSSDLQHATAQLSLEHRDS
Put shortly:
as §1

The target in the next assay is T8, ETV3L (Homo sapiens, UniProt Q6ZN32 1-361).
T8 sequence: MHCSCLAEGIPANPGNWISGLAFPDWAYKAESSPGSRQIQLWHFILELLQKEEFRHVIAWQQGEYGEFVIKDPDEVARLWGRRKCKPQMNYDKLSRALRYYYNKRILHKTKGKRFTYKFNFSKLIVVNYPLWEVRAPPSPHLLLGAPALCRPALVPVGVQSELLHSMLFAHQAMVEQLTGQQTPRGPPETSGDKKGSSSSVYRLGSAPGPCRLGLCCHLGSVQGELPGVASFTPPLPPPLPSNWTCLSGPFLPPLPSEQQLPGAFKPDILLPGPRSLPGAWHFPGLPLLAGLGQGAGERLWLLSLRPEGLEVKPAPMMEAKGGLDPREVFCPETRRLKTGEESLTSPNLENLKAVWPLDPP
Put shortly: as §1

The target of another assay is T9, ETV7 (Homo sapiens, UniProt Q9Y603 1-341).
T9 sequence: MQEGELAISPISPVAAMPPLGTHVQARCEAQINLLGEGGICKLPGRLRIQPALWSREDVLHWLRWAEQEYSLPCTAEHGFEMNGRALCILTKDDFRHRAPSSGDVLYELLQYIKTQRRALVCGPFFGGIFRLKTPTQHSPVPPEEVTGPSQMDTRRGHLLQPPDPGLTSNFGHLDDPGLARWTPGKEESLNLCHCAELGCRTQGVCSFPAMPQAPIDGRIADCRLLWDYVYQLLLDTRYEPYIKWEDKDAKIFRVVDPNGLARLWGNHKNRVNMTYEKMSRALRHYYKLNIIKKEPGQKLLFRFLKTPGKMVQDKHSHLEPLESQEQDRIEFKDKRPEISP
Put shortly: as §1

Another assay addresses ETV6 (Homo sapiens, UniProt P41212 1-452). A digest of the protocol: as §1
Another assay deals with T10, ELK3 (Homo sapiens, UniProt P41970 1-407).
T10 sequence: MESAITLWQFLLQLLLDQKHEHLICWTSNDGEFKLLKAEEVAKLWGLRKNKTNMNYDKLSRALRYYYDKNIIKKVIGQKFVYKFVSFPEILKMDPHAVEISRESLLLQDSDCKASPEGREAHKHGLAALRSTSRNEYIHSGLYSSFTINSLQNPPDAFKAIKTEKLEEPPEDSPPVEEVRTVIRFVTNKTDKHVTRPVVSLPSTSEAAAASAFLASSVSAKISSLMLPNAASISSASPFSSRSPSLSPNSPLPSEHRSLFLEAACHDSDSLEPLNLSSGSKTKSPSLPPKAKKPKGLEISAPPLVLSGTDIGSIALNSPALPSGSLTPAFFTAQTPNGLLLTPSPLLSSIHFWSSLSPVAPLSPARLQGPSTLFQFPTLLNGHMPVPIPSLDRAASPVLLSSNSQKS
Put shortly: as §1

The next assay has as its target T11, ETS2 (Homo sapiens, UniProt P15036 1-469).
T11 sequence: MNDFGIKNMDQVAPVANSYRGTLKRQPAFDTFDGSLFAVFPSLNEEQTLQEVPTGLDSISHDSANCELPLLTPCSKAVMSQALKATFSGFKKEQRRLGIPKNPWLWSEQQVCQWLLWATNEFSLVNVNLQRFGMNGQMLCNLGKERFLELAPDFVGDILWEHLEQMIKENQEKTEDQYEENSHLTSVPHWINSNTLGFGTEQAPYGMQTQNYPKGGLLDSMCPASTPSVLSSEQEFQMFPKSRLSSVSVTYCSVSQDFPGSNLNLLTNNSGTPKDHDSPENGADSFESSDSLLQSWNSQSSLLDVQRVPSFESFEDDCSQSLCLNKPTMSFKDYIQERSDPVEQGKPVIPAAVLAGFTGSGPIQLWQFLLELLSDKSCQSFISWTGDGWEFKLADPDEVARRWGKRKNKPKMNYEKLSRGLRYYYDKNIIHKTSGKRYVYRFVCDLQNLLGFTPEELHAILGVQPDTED
A digest of the protocol: as §1

Sequence of ELF1 (P32519 whole entry): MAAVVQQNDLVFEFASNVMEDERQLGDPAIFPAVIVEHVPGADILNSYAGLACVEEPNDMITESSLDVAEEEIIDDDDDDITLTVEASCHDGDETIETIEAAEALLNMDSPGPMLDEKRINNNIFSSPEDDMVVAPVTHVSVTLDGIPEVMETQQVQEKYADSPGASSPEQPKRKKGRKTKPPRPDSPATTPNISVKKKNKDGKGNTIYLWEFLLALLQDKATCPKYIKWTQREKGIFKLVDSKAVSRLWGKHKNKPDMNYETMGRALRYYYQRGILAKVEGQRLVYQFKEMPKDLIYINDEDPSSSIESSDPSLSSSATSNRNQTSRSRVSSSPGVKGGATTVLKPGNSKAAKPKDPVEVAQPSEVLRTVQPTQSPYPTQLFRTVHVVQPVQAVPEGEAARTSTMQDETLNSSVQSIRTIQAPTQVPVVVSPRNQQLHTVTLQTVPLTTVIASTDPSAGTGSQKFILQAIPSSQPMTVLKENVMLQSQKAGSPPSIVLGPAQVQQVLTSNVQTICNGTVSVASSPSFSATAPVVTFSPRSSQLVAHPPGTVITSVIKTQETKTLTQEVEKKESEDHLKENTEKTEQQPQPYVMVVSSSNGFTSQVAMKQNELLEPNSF
Sequence of ETV6 (P41212 whole entry): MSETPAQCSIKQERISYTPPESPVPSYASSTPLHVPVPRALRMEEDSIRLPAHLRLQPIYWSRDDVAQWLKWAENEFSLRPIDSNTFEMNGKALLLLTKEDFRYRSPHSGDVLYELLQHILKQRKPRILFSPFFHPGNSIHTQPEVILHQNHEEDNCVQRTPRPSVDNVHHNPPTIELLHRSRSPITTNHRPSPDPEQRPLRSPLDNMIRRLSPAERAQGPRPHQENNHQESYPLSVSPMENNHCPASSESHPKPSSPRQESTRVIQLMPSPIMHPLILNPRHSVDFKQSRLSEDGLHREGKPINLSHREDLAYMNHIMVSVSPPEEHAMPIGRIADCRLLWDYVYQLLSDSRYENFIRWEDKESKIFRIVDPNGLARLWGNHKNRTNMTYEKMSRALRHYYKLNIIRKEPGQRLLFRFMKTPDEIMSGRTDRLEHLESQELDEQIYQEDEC
Sequence of SPIB (Q01892 whole entry): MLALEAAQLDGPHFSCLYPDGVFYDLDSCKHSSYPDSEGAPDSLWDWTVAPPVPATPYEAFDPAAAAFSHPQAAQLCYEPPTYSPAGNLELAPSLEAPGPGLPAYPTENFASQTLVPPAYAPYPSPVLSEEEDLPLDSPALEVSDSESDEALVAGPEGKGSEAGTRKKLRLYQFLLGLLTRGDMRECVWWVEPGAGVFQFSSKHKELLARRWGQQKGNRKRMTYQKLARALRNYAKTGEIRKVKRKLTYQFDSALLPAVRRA
Sequence of ETV1 (P50549 whole entry): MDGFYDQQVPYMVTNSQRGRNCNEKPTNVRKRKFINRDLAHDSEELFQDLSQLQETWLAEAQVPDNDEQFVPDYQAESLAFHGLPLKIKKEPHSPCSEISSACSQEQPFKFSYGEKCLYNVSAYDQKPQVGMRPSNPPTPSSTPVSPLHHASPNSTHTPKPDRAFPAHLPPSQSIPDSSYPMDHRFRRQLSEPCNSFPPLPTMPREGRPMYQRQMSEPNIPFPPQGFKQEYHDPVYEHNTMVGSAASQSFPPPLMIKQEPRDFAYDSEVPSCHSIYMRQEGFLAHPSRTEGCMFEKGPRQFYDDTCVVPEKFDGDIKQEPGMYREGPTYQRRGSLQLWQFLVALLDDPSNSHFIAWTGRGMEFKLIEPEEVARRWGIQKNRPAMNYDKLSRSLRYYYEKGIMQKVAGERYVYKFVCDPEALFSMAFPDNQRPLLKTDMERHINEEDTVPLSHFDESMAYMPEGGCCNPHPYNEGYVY

Turning to GGGGCT, the binding signal with ELK1 is 1.09 fold enrichment (6-mer frequency, TF over GST control); in the assay with GABPA it was 1.11 fold enrichment (6-mer frequency, TF over GST control); with ERG, 1.01 fold enrichment (6-mer frequency, TF over GST control); with ELF1, 1.04 fold enrichment (6-mer frequency, TF over GST control); with SPIB, 1.03 fold enrichment (6-mer frequency, TF over GST control); in the assay with ETV5, 1.04 fold enrichment (6-mer frequency, TF over GST control). Besides, the binding signal was 1.01 fold enrichment (6-mer frequency, TF over GST control) with SPIC; 1.1 fold enrichment (6-mer frequency, TF over GST control) with ELF4; 1.14 fold enrichment (6-mer frequency, TF over GST control) with ELK4; 1.01 fold enrichment (6-mer frequency, TF over GST control) with ELF3; 1.11 fold enrichment (6-mer frequency, TF over GST control) with ETV1; 1.06 fold enrichment (6-mer frequency, TF over GST control) with ERF. The binding signal was 1.22 fold enrichment (6-mer frequency, TF over GST control) with ETV3L; 1.06 fold enrichment (6-mer frequency, TF over GST control) in the assay with ETV7; 1.04 fold enrichment (6-mer frequency, TF over GST control) in the assay with ETV6.
In the case of GCGAAA, the binding signal in the assay with ETV5 was 1.01 fold enrichment (6-mer frequency, TF over GST control); with ETV7, 1.04 fold enrichment (6-mer frequency, TF over GST control).
In the case of CGCCCA, the binding signal with ELK1 is 1.13 fold enrichment (6-mer frequency, TF over GST control); with GABPA it was 1.11 fold enrichment (6-mer frequency, TF over GST control); in the assay with ERG, 1.06 fold enrichment (6-mer frequency, TF over GST control); in the assay with ELF1, 1.04 fold enrichment (6-mer frequency, TF over GST control); in the assay with ELK3, 1.04 fold enrichment (6-mer frequency, TF over GST control); with ETV5 it was 1.01 fold enrichment (6-mer frequency, TF over GST control). The binding signal was 1.06 fold enrichment (6-mer frequency, TF over GST control) with SPIC; 1.04 fold enrichment (6-mer frequency, TF over GST control) with ELF4; 1.04 fold enrichment (6-mer frequency, TF over GST control) with ELK4; 1.08 fold enrichment (6-mer frequency, TF over GST control) with ERF; 1.04 fold enrichment (6-mer frequency, TF over GST control) with ETS2; 1.09 fold enrichment (6-mer frequency, TF over GST control) with ETV6.
